From PubChem BioAssay come the findings set out here.

The inhibition is the relative decrease from the control value, in per cent.

Active and inactive are the calls of the source. No rule for the calls is given here.

Pantothenate synthetase (Mycobacterium tuberculosis (strain ATCC 25618 / H37Rv)), sequence (P9WIL5 whole entry, looked up): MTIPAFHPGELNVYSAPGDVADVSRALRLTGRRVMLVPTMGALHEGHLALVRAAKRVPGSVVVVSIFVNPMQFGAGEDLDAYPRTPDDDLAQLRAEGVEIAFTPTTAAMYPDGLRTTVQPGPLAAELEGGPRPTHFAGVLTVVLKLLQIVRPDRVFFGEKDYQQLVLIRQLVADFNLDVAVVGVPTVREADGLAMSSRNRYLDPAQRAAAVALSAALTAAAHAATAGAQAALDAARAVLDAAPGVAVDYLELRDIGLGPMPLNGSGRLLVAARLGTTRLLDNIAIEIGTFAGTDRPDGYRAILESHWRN

The test addresses Pantothenate synthetase (Mycobacterium tuberculosis (strain ATCC 25618 / H37Rv)) (UniProt P9WIL5). As to the kind of experiment: Coupled enzyme confirmation of inhibitors against recombinant Mtb PanC (AID 375).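 Also: 0% = full reaction with vehicle and 100% = no enzyme background.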 The note with it: coupled enzyme assay; at 10 µM, active compounds read high.
Consider `CCN1CCN(c2nc3c(c(=O)n(C)c(=O)n3C)n2CCSc2ncccn2)CC1`, for which the inhibition was 0% (inactive).
To `Cn1c(=O)oc2cc(S(=O)(=O)N3CCN(c4ccccn4)CC3)ccc21` belongs 0% (inactive); to `CCOC(=O)c1ccc(NC(=O)N2CCN(CCc3ccccc3)CC2)cc1`, 0% (inactive).
Then `Cc1cc(C)n(-c2ccc3cccc(NS(C)(=O)=O)c3n2)n1`, with 0% (inactive).
Then `Cc1oc(-c2cccc(Cl)c2)nc1CN1CCC(C(=O)N2CCN(c3ccccc3F)CC2)CC1`, with 2% (inactive).
For `COC(=O)Cc1c(C)c2ccc(OCC(=O)N3CCOCC3)cc2oc1=O`, the inhibition is 0% (inactive).
To `COc1ccccc1NC(=O)CSc1nnc(Cc2cccn2C)n1-c1ccc(F)cc1` belongs 0% (inactive); to `CCCC(CCC)n1[nH]c(=O)c2c(C)cc(C)nc21`, 0% (inactive); to `O=S1(=O)CCN2C(=N1)SC1=C2CCN(Cc2ccccc2)C1`, 2% (inactive).
Then `CCCn1c(=N)n(CC(=O)c2cccs2)c2ccccc21`, with 3% (inactive); and `CC(=O)OCC1=C(C(=O)O)N2C(=O)[C@@H](NC(=O)Cc3cccs3)[C@H]2SC1`, with 0% (inactive).
As to `O=S(=O)(NCC1CCCO1)c1ccc(S(=O)(=O)N2CCc3ccccc3C2)cc1` (stereo not given), the inhibition is 5% (inactive).
`CC(=O)N1CN(C2CCCC2)Cc2c1sc1c2CCCC1`: the inhibition is 0% (inactive).
To `CCn1nnnc1NCc1cccn1C` belongs 5% (inactive); to `CC(C)CCn1c(NCCc2ccccc2)nc2c1c(=O)n(C)c(=O)n2C`, 0% (inactive).
Take `C[C@H]1C[C@@H]2[C@H]([C@@H](O)C[C@@]3(C)[C@H]2CC[C@]3(O)C(=O)CO)[C@@]2(C)C=CC(=O)C=C12`: the inhibition was 0% (inactive).
Then `COC(=O)c1ccccc1NC(=O)c1noc2c1CC(C(C)(C)C)CC2` (stereo not given), with 2% (inactive).
Take `CN(C)CCNc1oc(-c2ccccc2F)nc1C#N`: the inhibition was 1% (inactive).
To `O=C(CSc1nc2ccccc2[nH]1)N1CCCCC1` belongs 0% (inactive); to `CCOC(=O)CSC1=Nc2ccccc2C2=NC(CC(=O)NCc3ccc(OC)cc3)C(=O)N12` (stereo not given), 2% (inactive).
Take `O=C(CSC1=NC(=O)C(Cc2ccccc2)C(=O)N1)NC1CCCCC1` (stereo not given): the inhibition was 0% (inactive).
To `COC(=O)n1c(=S)oc2cc(Cl)ccc21` belongs 0% (inactive); to `CC1CCN(C(=O)c2ccc(C(=O)N3CCC(C)CC3)cc2)CC1`, 0% (inactive); to `c1ccc(Cn2nnnc2C(c2ccccn2)N2CCOCC2)cc1` (stereo not given), 0% (inactive).
Then `CCc1ccc(CCC(=O)Nc2ccc(C)c(C)c2)o1`, with 4% (inactive); and `CCOc1ccc(N(CC(=O)NC2CCCC2)S(=O)(=O)c2c(C)[nH]c(=O)[nH]c2=O)cc1`, with 0% (inactive).
Then `CN(C)CCCNC(=O)c1ccc(CN(c2ccccc2)S(C)(=O)=O)cc1`, with 0% (inactive); and `CC(C)C[C@H](NC(=O)Nc1cccc(C(F)(F)F)c1)C(=O)O`, with 0% (inactive); and `CC(C)(C)C1CCc2c(sc3c2C(=O)NC(c2ccco2)N3)C1` (stereo not given), with 2% (inactive).
Turning to `CCC(=O)N1CCc2cc(S(=O)(=O)CCC(=O)Nc3ccc(F)c(F)c3)ccc21`, the inhibition is 0% (inactive).
To `COc1ccc(-n2c(SCC(=O)N3CCCCC3C)nnc2-c2cccnc2)cc1` (stereo not given) belongs 0% (inactive); to `CC(=O)NC(CCS(C)(=O)=O)C(=O)Nc1cccc(C)c1C` (stereo not given), 0% (inactive); to `CC(C)C(=O)Nc1ccc2c(c1)nc1n2CCSC1`, 0% (inactive).
Then `COc1cccc(NC(=O)Nc2cccs2)c1`, with 0% (inactive); and `Nc1nc2ccc(OC(F)(F)F)cc2s1`, with 7% (inactive).
Then `CCOC(=O)CSC1=Nc2ccccc2C2=NC(CC(=O)NCc3cccs3)C(=O)N12` (stereo not given), with 4% (inactive); and `COc1ccc(CC(=O)Nc2cc(Cl)ccc2O)cc1`, with 5% (inactive); and `O=C1C2C3C=CC(C3)C2C(=O)N1c1cccc(N2C(=O)C3C4C=CC(C4)C3C2=O)n1` (stereo not given), with 0% (inactive).
Regarding `Cn1c(SCC(N)=O)nnc1C1CCN(S(=O)(=O)c2ccccc2C(F)(F)F)CC1`, the inhibition was 0% (inactive).
Then `CCc1nc(N)c(C#N)c(-c2ccc(OC)c(OC)c2)c1C`, with 2% (inactive).
